# Experimental data reported in ChEMBL document CHEMBL3433997, “St. Jude Leishmania screening dataset” (2016).
# Legend:
# Type in all cases: functional
# [1] = target: Solute carrier family 2, facilitated glucose transporter member 1 (Homo sapiens) (UniProt P11166); test: ST_JUDE_LEISH: Cytotoxicity at 2uM final concentration against transgenic Leishmania Mexicana promastigotes LmGLUT1 that are glucose transport deficient and complemented with the human glucose transporter GLUT1. Activity is measured by DNA content using SYBR green in vitro
# Solute carrier family 2, facilitated glucose transporter member 1 (Homo sapiens), sequence (P11166 whole entry): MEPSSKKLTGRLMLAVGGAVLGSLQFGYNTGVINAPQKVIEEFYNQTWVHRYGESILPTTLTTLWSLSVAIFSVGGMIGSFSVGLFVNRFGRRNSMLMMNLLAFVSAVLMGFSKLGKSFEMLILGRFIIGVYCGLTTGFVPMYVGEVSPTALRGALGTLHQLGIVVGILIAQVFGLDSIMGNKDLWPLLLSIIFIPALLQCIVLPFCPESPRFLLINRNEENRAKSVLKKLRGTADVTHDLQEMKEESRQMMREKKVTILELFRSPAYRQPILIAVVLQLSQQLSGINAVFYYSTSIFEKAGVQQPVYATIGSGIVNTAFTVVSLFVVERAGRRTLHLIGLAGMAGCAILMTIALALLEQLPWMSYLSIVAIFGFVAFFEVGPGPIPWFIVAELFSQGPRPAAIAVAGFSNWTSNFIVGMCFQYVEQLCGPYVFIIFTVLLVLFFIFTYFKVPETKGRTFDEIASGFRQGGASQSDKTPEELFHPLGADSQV
# [2] = target: Hexose transporter 1 (Plasmodium falciparum) (UniProt O97467); test: ST_JUDE_LEISH: Cytotoxicity at 2uM final concentration against transgenic Leishmania Mexicana promastigotes LmPfHT that are glucose transport deficient and complemented with the Plasmodium falciparum hexose transporter. Activity is measured by DNA content using SYBR green in vitro
# [3] = target: Glucose transporter (Leishmania mexicana) (UniProt O61059); test: ST_JUDE_LEISH: Cytotoxicity at 2uM final concentration against transgenic Leishmania Mexicana promastigotes LmGT2 that are glucose transport deficient and complemented with the L. Mexicana glucose transporter 2. Activity is measured by DNA content using SYBR green in vitro
SMILES,inhibition [1] [%],inhibition [2] [%],inhibition [3] [%]
CN(C)CC(=O)N(Cc1ccc(Cl)c(Cl)c1)Cc1csc(-c2ccc(CNCc3ccccc3)cc2)n1,3.28,0.77,0.35
COc1cccc(NC(=O)Nc2ccc(Nc3nc(C)cc(N(C)C)n3)cc2)c1,2.46,1.22,-4.92
CC(=O)Nc1ccc(C(=O)Nc2cccc(-c3ccc(-c4nc5cccc(C)c5[nH]4)cc3)c2)cn1,4.86,4.51,4.91
CN(C)C(C)(C)CN(Cc1ccc(-c2ccc(C(F)(F)F)cc2)cc1)C(=O)Cn1c(CCc2cccc(F)c2F)nc(=O)c2ccccc21,1.52,0.48,0.79
O=C(NCCCCN1CCC(c2ccc3ccccc3c2O)CC1)c1ccc(-c2ccc(Cl)cc2)cc1,5.43,3.32,3.45
CC[C@H](C)CNC(=O)c1cncc(-c2cccc(CNCCCc3ccccc3)c2)c1,4.76,3.06,4.25
O=c1cc(NCCCNC2CCCc3c2ccc2ccccc32)[nH]c2ccccc12 (stereo unspecified),4.07,4.85,2.74
CCOc1c(Br)cc(Br)cc1CNCCCCNc1nc2ccccc2[nH]1,3.08,2.4,3.2
Cn1c(Sc2ncnc3sccc23)nc2ccccc21,2.32,2.23,2.32
Cc1cccc2nc(-c3cccc(-c4cccc(CN5CCN(c6ccc(C#N)cn6)CC5)c4)c3)[nH]c12,11.6,10.3,9.4
O=C(C1CC1c1ccccc1)N(Cc1ccc(-c2ccc(CNCCc3ccccc3)cc2)cc1)C1CCNCC1 (stereo unspecified),10.3,8.35,9.97
COCCn1c(Sc2ncnc3sccc23)nc2ccccc21,0.98,2.13,1.8
O=c1cc(NCCCCNCc2cccc(Br)c2)[nH]c2ccccc12,5.23,5.07,3.39
COc1cncc(/C=C/c2cncc(C(=O)NCCc3ccc(Cl)cc3Cl)c2)c1,4.53,5.13,3.94
N=C(Cc1ccc(Cl)cc1)NCCN1CCCCCC1,5.13,7.11,6.19
Cc1cc(NC(=O)c2cc(S(=O)(=O)N3CCCCC3)ccc2C)no1,4.25,4.4,2.15

SMILES,inhibition [1] [%],inhibition [2] [%],inhibition [3] [%]
CC(C)[C@H](NC(=O)c1c(CN2CCC(N3CCCCC3)CC2)c(-c2ccccc2)nc2cc(O)ccc12)c1ccccc1,2.26,1.22,0.91
COc1ccc(NC(=O)N2CCc3ccc(OCCN(C(C)C)C(C)C)cc32)cc1C(F)(F)F,7.93,7.33,5.73
O=C(NC1CCCc2ccccc21)C1CCCN(C(=O)c2ccc(O)c(-c3ccc(Cl)c(Cl)c3)c2)C1 (stereo unspecified),1.28,2.04,2.38
COCCNCc1ccc(-c2cccc(CN(C(=O)NCCc3ccccc3)C3CCN(Cc4ccccc4)CC3)c2)cc1,1.13,-0.26,-1.5
Oc1nc(Cc2ccccc2)nc2ccc(Cl)cc12,2.13,2.54,4.12
COc1cccc(C(=O)NCCc2cccc(Cl)c2)c1OCc1ccccc1,0.04,-0.53,-0.7
Cn1c(=N)n(CC(=O)OCc2ccc(OCc3ccccc3)cc2)c2ccccc21,2.99,2.29,1.49
N#Cc1ccc(N/C(=N\c2ccc(-c3ccccc3)cc2)NCCc2c[nH]c3ccccc23)c(O)c1,9.42,8.49,8.99
Cn1cncc1-c1ccc2ncnc(Nc3ccc4c(cnn4Cc4ccccc4)c3)c2c1,1.39,2.21,1.22
COc1ccc(CNCc2ccc(-c3ccc(-c4nc5cc(C(F)(F)F)ccc5[nH]4)cc3)cc2)cc1,3.97,1.19,3.06
CCC(=O)N(c1ccccc1)C1CCN(CCCC(NC(=O)Nc2cc(C(F)(F)F)cc(C(F)(F)F)c2)c2ccc(Cl)c(Cl)c2)CC1 (stereo unspecified),-1.01,0.47,0.22
Cc1cc(NCCC(=O)Nc2ccccc2)nc(NCCc2ccc(F)cc2)n1,3.19,3.34,1.6
COc1ccc2ncc(C#N)c(CCN3CCC(NCc4ccc5c(n4)NC(=O)CS5)CC3)c2n1,3.43,6.45,0.77
COc1cc(NC(=O)c2sc(-c3ccc(Cl)cc3)cc2NC(=O)N2CCCC2)ccc1OCCN1CCCC1,2.35,3.29,1.4
O=C(c1csc(-c2cccnc2)n1)N1CCc2cc3nccc(N4CCN5CCC[C@H]5C4)c3cc21,15,8.81,5.59
CN(C)Cc1cccc(-c2cnc(N)c(-c3nc4cc(S(C)(=O)=O)ccc4[nH]3)c2)c1,2.57,5.29,3.97
